In all, about 53,000 sequences went through this assay and about 3,700 (7%) were called active. The full list was thinned out, with actives kept by preference. Values without a mark were called inactive.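 Rule for the calls: active = gene knockdowns whose robust z-score for IL-1 alpha signal is at least 2 or at most -2, so actives lie on both sides; inactive = the rest.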
Test: Components of the Cytosolic LPS Sensing Pathway: Gene Identification via Genome-wide siRNA Screen;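 note: robust z of the log signal after scaling to non-targeting control siRNA wells of the plate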
Conditions: RAW264.7 macrophages, IL-1a HTRF, actives lie on both sides, screened at 100 nM (by protocol), cells primed 5 h with Pam3CSK4 first
Summary of the method: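 Using IL-1a HTRF as read-out, the screen measured release from RAW264.7 cells after 48h siRNA knockdown (100 nM), 5 h Pam3CSK4 priming and 24 h cytosolic LipidA. Values were expressed relative to negative-control wells as robust z-scores.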

Row | Sequence | z-score
1 | CCCUUUCAUUGUGCAUUAATT against Hdhd2 | -2.22 (active)
2 | GAGUCUUACAUCAAGAAGATT against 9230106D20Rik | 0.538
3 | CGACAAUACUCUCUUCAAGTT against Fst | 0.691
4 | GGUGUUAAGACUCAGCUCATT against Micall2 | -1.49
5 | GGGCCAUUUUAGGUCCUUUTT against Rbm7 | 0.112
6 | GGUCAUCUUCCUUUUUGCUTT against Olfr1501 | -1
7 | GGAAAGAAACUAAGGAAAATT against Arhgap15 | 0.628
8 | GGAAGGUGAUGAAUCAGCCTT against Wwtr1 | -2.74 (active)
9 | GGAUAUGUGAAAUGCAUUGTT against Asb9 | 0.219
10 | GCAUUUCAGCAGAACAAUATT against Phldb1 | 0.5
11 | GUAUGCUAGCAUGAUCAACTT against Ndufa3 | 1.05
12 | GGGUUUUCGGGAGAUCUGUTT against Ltbp4 | -0.44
13 | CCUAGUGAAUCCUCUCGUATT against Eqtn | 0.178
14 | GGUUAUUUCGGGAGAUAAGTT against Nudcd1 | -0.351
15 | GGAAGUUUUGUUCCUGCAUTT against Nars2 | -0.0244
16 | GCAGUGGGAAUCGAUAAAGTT against Fgfr2 | -0.876
17 | CGAUCUUCCAAACCCUCUUTT against Dhh | 2.54 (active)
18 | GGGCCUGAUUUGUCCUCACTT against Sytl1 | -1.57
19 | GGUCUUUAUCUACCAUGGGTT against Itga7 | -1.29
20 | GGCAUCAAGUGACUUAUAATT against Zfp772 | 2.47 (active)
21 | GGAAAAUGAGAUCAUGCCCTT against Sdf4 | -0.488
22 | CGGUUGAUGGAAAAAUACATT against Ppef2 | 2.43 (active)

Row | Sequence | z-score
23 | GGUACCAACGUGUAUGGCATT against Gpaa1 | 0.182
24 | GGAAAUAUGAUAGAAUGCCTT against Pramel32 | 0.17
25 | GGUGUCUUUGCUCAGCUCATT against Lrfn4 | -2.93 (active)
26 | GAAAAAAUGCCAGCUGUGGTT against Sec61b | 0.379
27 | GGAAAUCUCAGGUGAGGUCTT against Clcc1 | -0.127
28 | GCAGUGGUAGAACAUCCAATT against Bhmt2 | 0.585
29 | GGAUUUUUGCACUCAGUAATT against Olfr1256 | 1.26
30 | GGAAAUGAUACCUUACCACTT against Zfp715 | 0.162
31 | CCAUUAAAAACCCAGAGGATT against Lyve1 | 0.0705
32 | GGCCUUUUGGCUUUGAUCUTT against Hoxb1 | -1.86
33 | GCUGUCAGACUAAAGAUAUTT against Mmd | -0.733
34 | CCAGUUUGAUGGUAGACAATT against Tifa | -1.38
35 | GGAAUUCUCUCAGCAGAAGTT against 1110038F14Rik | -2.17 (active)
36 | CCCACUAAGGAACAAAUUGTT against Tex24 | 0.297
37 | GCAGGUAAGUUAAAUGAUGTT against Ccdc148 | 0.961
38 | GGAGAUUAGUUACUUCCAGTT against Slc1a7 | 3.5 (active)
39 | GCUCAAACACUUACACACUTT against Alcam | -0.616
40 | GCAUAGCCACAAGGUUAAUTT against Nat8f4 | 0.35
41 | GGUAUGUUUUAUCUUGACATT against Olfr851 | 0.269
42 | GGCUUGAAUCACCAACCAGTT against Sgcz | 0.224
43 | GGUGCAAUCAAAUGGAAUUTT against Nrf1 | 3.75 (active)
44 | CAACUCUCUUGCUCAGACATT against Olfr814 | -0.268

Row | Sequence | z-score
45 | GGAGUUAGAUGCCCUCAAGTT against Trappc6a | -0.796
46 | GGUUAUGGAGACAAAGGAUTT against Sik1 | -1.33
47 | GCUCAACACUCGACAUUGUTT against Rrm1 | -2.56 (active)
48 | GGGACAAGUUGGAUUCUUGTT against Polr1e | -0.96
49 | GCCAACUACGUAUAUACAUTT against 4921511C20Rik | 2.41 (active)
50 | CCACGACGUACAUCCAUAATT against Tmem181a | -1.02
51 | GGACCUAAUCCAUAAGGUCTT against Pcyox1l | -0.379
52 | GAUUCUCAUCUCAAUAAGCTT against Serpinb9g | 0.439
53 | GCUAUUGGGUAGAUUGAUATT against Baat | 0.251
54 | GCCCGACCUGUUGAGAAGATT against Znhit3 | 1.43
55 | GGAUGGAGAUUAUGAAGAGTT against Pcsk9 | -0.248
56 | GCAUUUCCUAUAAUCGUUGTT against Olfr360 | 0.371
57 | GGACAAGGAUAGUAGUAAGTT against Parp1 | -0.122
58 | GGGUUUGAACUGGUGAUUGTT against Cenpp | -0.525
59 | CACGGUACAGUACGAUUGATT against Rcan2 | 0.143
60 | GGAGAUUUCAUGAACUCUGTT against Srrm3 | -0.141
61 | GCCCAUGUGUAAUACAUUUTT against Prps1 | 0.789
62 | GGAAGCCACGGUCAUGUGUTT against Trim9 | 0.746
63 | GGUGUGUUACUGAUGAUUCTT against Olfr669 | -0.37
64 | CCAAGAUGGGUUCAUCUCUTT against Cabp5 | 2.39 (active)
65 | GCAGAGCGAUUAUAUGGACTT against Rnpepl1 | -0.308
66 | GCCUAAGAACGAUGACACUTT against Surf2 | 0.179

Row | Sequence | z-score
67 | GGCUGAACAAGAGAAACCATT against Ppdpf | -2.49 (active)
68 | GGCUAAAGGAAACUCACCUTT against Duoxa2 | -3.33 (active)
69 | GGCCAUUCAGAAGAUGCAGTT against Snapc2 | -0.852
70 | GGAAAGACCAUUCUGUAUUTT against Vps37d | -1.54
71 | CGUAAUCUUCAUCUUAGUATT against Olfr613 | 0.601
72 | CCCACAGAAUCACUCCAAGTT against Utp14a | -0.211
73 | GGACUGAACCGUUUUAAAGTT against Fmo3 | -0.317
74 | GGCUUUCCGCGCUAUUGAUTT against Pcmtd2 | -0.027
75 | GGUCGGUUGCUUUAGUGAATT against Magee2 | 1.42
76 | GGAAAAAUGACUGAUCUCUTT against Unc5c | -0.0354
77 | GCCGGAAUCCUGUGGAAUCTT against Kat14 | 6.46 (active)
78 | CCUGGAUGCAGGUUAAGCUTT against Dppa5a | -0.817
79 | CCACACCAGAGGUCUUUGATT against Pde4dip | -1.74
80 | CGUUUUUGUCUAGUUUGAATT against Macrod2 | -1.08
81 | CCAAGCUACCAGGGUUUUUTT against Abcb9 | 2.1 (active)
82 | GCUAUCAAAGCUAAUACAUTT against Mrps9 | 3.41 (active)
83 | CCCAGAAGACCCGAACUUUTT against E130006D01Rik | 0.378
84 | CCUUGUAGCUCUUUAUAAATT against Strn | 2.24 (active)
85 | GGUUUCAAACUCUUGUAAUTT against Pgrmc1 | -0.139
86 | CCCUUAAUAAAGAAGGGACTT against Atg9a | 0.961
87 | GCGAAGCGAAUCCUUUUUCTT against Fosl2 | 0.0982
88 | CGACAAACUACAUAGCAGATT against Brms1 | 0.823

Row | Sequence | z-score
89 | GGAUUUCAUUCCAAACAUGTT against Hbs1l | -0.161
90 | CCUGUCUGGACUUGUCUAATT against Ica1 | -2.05 (active)
91 | CCCACCAGAUUUCUACACCTT against Vsig2 | -2
92 | GGCUAUCACACAGCAUAGATT against Rdh7 | 1.57
93 | GGUAAAAUCACUUCAGAUCTT against Phb | 2.23 (active)
94 | GCUAGUGCGCAUGUUUCUCTT against Rasgrp2 | 0.621
95 | GGAAUUCAAUCAGUUUGCUTT against Dysf | 1.06
96 | GCGUAGAAGACACUUAUAGTT against Zc3h14 | 1.47
97 | CCUUGCCUUUACUACCAGUTT against Olfr15 | -0.187
98 | GGUCAGAUUAUGCUUUAGATT against Mrgpre | -0.783
99 | GGAAAACCAGAAAGAAUUUTT against Crnkl1 | -0.334
100 | GCGUAACUACUACAUGAAUTT against Ano9 | -2.33 (active)
101 | GGGUACAAAGGCUGUAGUUTT against Sec61a1 | -2.42 (active)
102 | GGAGAAUGGUUCAUAUCUGTT against Trmt44 | -0.849
103 | GGUGCAUUUAUGUAUUUCCTT against Olfr916 | -1.76
104 | GCGCAGGUUCAAUGUGGAUTT against Prodh | 1.72
105 | GGGAGCAUUUCCUUAUACUTT against Tpmt | 0.67
106 | GGGUAACAACCAUGUCCGUTT against Pspn | 1.26
107 | CCUAUAACUCCAAGGAUACTT against Lexm | 0.628
108 | GGAAAAACUGCUAGAUCUATT against As3mt | 1.49
